Methyltransferases: Primary Screen for Target Class Profiling of Small Molecule Inhibitors of Methyltransferases; purified enzyme, MTase-Glo SAH luminescence; hits give low values; calls only at 40 µM; actives 3.9% (n = 25,000); AID 1745853, 2022; call rule not given here
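Each enzyme was reacted with SAM and its substrate, with compounds tested once at 40 uM; SAH formed was read by MTase-Glo luminescence.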
Active calls of the source: *; i = inactive; + = active, no number. The entries come from a sample that favours hits as a whole. On the % scale 0 is the no-effect control and ±100 the full control effect.

SMILES | Methyltransferases
CC(C)CCNC(=O)C1(C)Cn2c(ccc2-c2ccco2)C(=O)N1Cc1ccccc1F (stereo not drawn) | i
COC(=O)C1(O)C(OC(C)=O)CCC2C3(CC(c4ccoc4)OC3=O)C(C)=CCC21C(=O)OC (stereo not drawn) | i
CC(C)n1c(=O)c2ccc(C(=O)NC3CCCC3)cc2n2c(=O)n(Cc3cccc(F)c3)nc12 | i
CCN(CC)c1ccc(NS(=O)(=O)c2ccc3[nH]c4c(c3c2)CCCC4)c(C)c1 | i
Cc1ccc(C#N)c(-c2cc(NCc3cccnc3)nc3[nH]ccc23)n1 | i
CC1(C(=O)NC2CCCC2)Cn2c(nc3ccccc32)C(=O)N1Cc1ccccc1Cl (stereo not drawn) | i
COc1ccc(OCC2CN(CC3CC3)[S+](=O)([O-])c3cnccc3O2)cc1 (stereo not drawn) | i
CCCn1c(=O)c2ccc(C(=O)NC(C)CC)cc2n2c(SCC(=O)Nc3cc(C)cc(C)c3)nnc12 (stereo not drawn) | i
CCOC(=O)C(C)Oc1cc2oc(=O)cc(-c3ccccc3)c2cc1Cl (stereo not drawn) | i
CCOCCCN1C(=O)c2cc(-c3ccc(OC)c(OC)c3)nn2CC1(C)C(=O)NC1CCCCC1 (stereo not drawn) | i
COc1cc(CO)cc(OC)c1O[C@@H]1O[C@H](CO)[C@@H](O)[C@H](O)[C@H]1O | i
CCOc1ccc(-c2cc(NC(=O)c3c(F)cccc3F)c(C(=O)O)s2)cc1 | +
C=CC(C)(O)CC/C=C(\C)C1CC=C(C)C(=O)O1 (stereo not drawn) | i
Cc1cccc(Cn2nc3n(CC(C)C)c(=O)c4ccc(C(=O)NC(C)C)cc4n3c2=O)c1 | i
Cc1cccc(NC(=O)N2CCn3cccc3C2Cc2ccccc2)c1 (stereo not drawn) | i
O=C(O)Cn1nnc(-c2ccc(CN(CCCCOc3ccc(CN4CCCC4)cc3)CCc3ccccc3)cc2)n1 | +
COc1cccc(NC(=O)Cn2c(=O)oc3cc(S(=O)(=O)N4CCCCC4C)ccc32)c1 (stereo not drawn) | +
CCOC(=O)c1cc2n(n1)CC(C)(C(=O)NCCC(C)C)N(CCc1cccs1)C2=O (stereo not drawn) | i
O=C(NC1CCCC1)c1ccc2c(=O)n(Cc3ccccc3)c3n[nH]c(=O)n3c2c1 | i
C[S+](CC[C@H](N)C(=O)[O-])C[C@H]1O[C@@H](n2cnc3c(N)ncnc32)[C@H](O)[C@@H]1O (stereo partly drawn) | i
CC(C)CCn1c(=O)c2ccc(C(=O)NC3CCCC3)cc2n2c(=O)[nH]nc12 | i
CCc1cccc(NS(=O)(=O)c2cc3[nH]c(=O)[nH]c3cc2C)c1 | i
Cc1ccc(N2CCN(S(=O)(=O)c3ccc4[nH]c5c(c4c3)CCCC5)CC2)c(C)c1 | i
COC(=O)C1=COC(O[C@@H]2O[C@H](CO[C@@H]3O[C@H](COC(=O)/C=C\c4ccc(O)cc4)[C@@H](O)[C@H](O)[C@H]3O)[C@@H](O)[C@H](O)[C@H]2O)C2C(CO)=CCC12 (stereo partly drawn) | i
O=C(CSc1nnc2n(Cc3ccc(F)cc3)c(=O)c3ccccc3n12)Nc1cccc(Cl)c1 | i
SMILES | Methyltransferases
CCC(C)C(=O)OC[C@H]1O[C@H](O[C@H]2O[C@H](CO)[C@@H](O)[C@H](O)[C@H]2O)[C@H](O)[C@@H](O)[C@@H]1O (stereo partly drawn) | i
Cc1cccc(-c2nnn3c2nc(NCC2CCCO2)c2ccccc23)c1 (stereo not drawn) | i
Cc1nc([C@@H]2CN(C(=O)CCc3c(C)noc3C)C[C@H]2C(N)=O)n[nH]1 | i
COc1cc2c(cc1NS(=O)(=O)c1ccc3c(c1)n(C)c(=O)n3C)n(C)c(=O)n2C | i
CC1CCN(CCCNC(=O)CCc2nnc3n(Cc4ccccc4)c(=O)c4ccccc4n23)CC1 | +
CCN(CC)CCNC(=O)CCc1nnc2n(Cc3ccc(Cl)cc3)c(=O)c3ccccc3n12 | +
Cc1cccc(CNC(=O)C2(C)Cn3cnc(C(=O)NCc4ccc(F)cc4)c3C(=O)N2C2CC2)c1 (stereo not drawn) | i
Cc1ccc(C(=O)Cn2nc3n(CC(C)C)c(=O)c4ccc(C(=O)NC(C)C)cc4n3c2=O)c(C)c1 | i
CN1CC(=O)N(C2CCCCC2)Cc2c(NCCO)ncnc21 | i
CC(C)CNC(=O)c1ccc2c(=O)n(Cc3ccccc3)c3nn(CC(=O)NC4CCCC4)c(=O)n3c2c1 | i
O=C1NC(=O)C(c2ccccc2[N+](=O)[O-])=C1Nc1ccc(O)c(Cl)c1 | +
CCc1nc(-c2cccc(C)c2)c(-c2ccnc(NC(=O)c3ccccc3)c2)s1 | i
CCCN1C(=O)c2c(C(=O)NCc3ccc(F)cc3)ncn2CC1(C)C(=O)NCc1ccc(OC)cc1 (stereo not drawn) | i
c1cc(CN2CCCCC2)cc(OCCCNc2nc3ccccc3s2)c1 | +
C=CC(=O)N1CCN(C(=O)CNc2cc(-c3ccccc3Cl)c(Cl)cc2OC)CC1 | i
CC12CCC3C1C(c1c(cc(O)c(C(=O)c4ccccc4)c1O)O2)C3(C)C (stereo not drawn) | +
CCOC(=O)[C@@H](N)Cc1ccc(-c2cc(O[C@H](c3ccc(Cl)cc3-n3ccc(C)n3)C(F)(F)F)nc(N)n2)cc1 | +
CC1CCN(S(=O)(=O)c2cc3[nH]c(=O)[nH]c3cc2Cl)CC1 | i
c1ccc(C2=NOC3(CCN(C4CCCCC4)CC3)C2)cc1 | i
COc1cccc(CNC(=O)Cn2nc3n(CC(C)C)c(=O)c4ccccc4n3c2=O)c1 | i
Cc1cc(S(=O)(=O)NCCN2CCOCC2)ccc1Cl | i
N[C@@H](CC(=O)N1CCn2c(nnc2C(F)(F)F)C1)Cc1[nH]nc2c(F)c(F)ccc12 | i
Cc1cc2c(cc3n2CC(C)(C(=O)NC2CCCCCCC2)N(Cc2ccc(F)cc2)C3=O)o1 (stereo not drawn) | i
Cn1cc(-c2ccc3c(c2)CCN3C(=O)Cc2cccc(C(F)(F)F)c2)c2c(N)ncnc21 | i
COc1cc(C(=O)O)ccc1NC(=O)[C@@H]1N[C@@H](CC(C)(C)C)[C@](C#N)(c2ccc(Cl)cc2F)[C@H]1c1cccc(Cl)c1F | +
C[C@]12C[C@@H](O)[C@@H]3C[C@@]1(O[C@@H]1O[C@H](CO)[C@@H](O)[C@H](O)[C@H]1O)[C@]3(COC(=O)c1ccccc1)C(=O)O2 | +
COC(=O)C1=COC(OC2OC(CO)C(O)C(O)C2O)C2C1CC(OC(=O)C(O)CC(=O)O)C2C (stereo not drawn) | +
Cc1c(NC(=O)c2ccc(C(C)(C)C)cc2)cccc1-c1cn(C)c(=O)c(Nc2ccc(C(=O)N3CCOCC3)cc2)n1 | i
CC1CCCC(NC(=O)C2(C)Cn3c(nc4ccccc43)C(=O)N2Cc2ccccc2F)C1C (stereo not drawn) | i
